p97 ATPase inh = blocks human p97 ATPase activity. P55072. recombinant p97 ATPase, Kinase-Glo ATP luminescence, 3 h. inhibition, % at 8 µM. 0.42% of 220,000 active. AID 1481; in the data active means inhibition above about 15%
Target sequence (P55072 whole entry, looked up): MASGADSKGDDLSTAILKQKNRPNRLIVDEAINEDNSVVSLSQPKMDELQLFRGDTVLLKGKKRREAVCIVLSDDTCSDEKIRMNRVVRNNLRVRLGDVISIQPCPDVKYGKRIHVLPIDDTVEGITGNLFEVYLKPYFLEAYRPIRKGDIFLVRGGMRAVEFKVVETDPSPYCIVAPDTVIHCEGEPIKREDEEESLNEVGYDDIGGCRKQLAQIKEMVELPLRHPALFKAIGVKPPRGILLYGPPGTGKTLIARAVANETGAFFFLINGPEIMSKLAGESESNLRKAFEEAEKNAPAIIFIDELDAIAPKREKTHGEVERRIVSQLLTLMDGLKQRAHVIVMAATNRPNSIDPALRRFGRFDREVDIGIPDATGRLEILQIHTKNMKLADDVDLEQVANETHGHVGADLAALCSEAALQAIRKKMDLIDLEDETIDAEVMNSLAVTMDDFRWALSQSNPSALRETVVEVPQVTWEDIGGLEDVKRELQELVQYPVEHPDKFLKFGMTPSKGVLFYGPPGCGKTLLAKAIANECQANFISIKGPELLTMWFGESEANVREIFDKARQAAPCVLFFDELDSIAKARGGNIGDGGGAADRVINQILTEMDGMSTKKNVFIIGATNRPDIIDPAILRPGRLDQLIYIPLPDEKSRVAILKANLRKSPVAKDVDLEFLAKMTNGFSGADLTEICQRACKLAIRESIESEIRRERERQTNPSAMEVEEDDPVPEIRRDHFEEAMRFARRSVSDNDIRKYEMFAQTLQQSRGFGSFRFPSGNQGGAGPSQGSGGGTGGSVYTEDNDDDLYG
S1P4 antagonist = blocks the human S1P4 receptor; O95977; S1P4-expressing cells, antagonist mode, reporter read-out; inhibition, % at 4.98 µM; 0.26% of 220,000 active; AID 1510; in the data active means inhibition above about 29%
DTT redox prof = compounds producing H2O2 with reducing agent – biochemical, NIH compound library profiling, artefact control for MLSCN library redox annotation, primary screen; activation, % at 10 µM; DTT-dependent redox cycling H2O2, phenol red/HRP absorbance; 100% = 100 µM peroxide control, 0% = buffer; 0.03% of 200,000 active;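 active means activation of at least 50% relative to the plate's high and low controls in the primary single-dose screen; inactive means activation below 50%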;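 further: compound incubated with DTT at 0.8 mM final as the reducing agent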
S1P3 antagonist = antagonists of human S1P3 receptor. AID 485. 0.27% of 170,000 active. Q99500. inhibition, % at 4.98 µM. CHO S1P3 NFAT-BLA reporter, FRET fluorescence, antagonist mode;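 active means inhibition above the plate cutoff, the mean inhibition of test wells on that plate plus 3 SD, cut at about 28% in these data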;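 further: cells challenged with S1P at its EC80 of 0.8 µM; blue over green emission ratio from cleaved BLA substrate after 4 h stimulation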
Arbovirus inh = arbovirus infection inhibition; arbovirus infection cell-based antiviral screen; inhibition, % at 10 µM; 0.37% of 200,000 active; AID 1251; in the data active means inhibition above about 30%
S1P4 ag = activates the human S1P4 receptor. S1P4-expressing cell line, agonist reporter assay. 0.35% of 220,000 active. O95977. activation, % at 4.98 µM; in the data active means activation above about 11%
S1P4 antag cf = confirmation of human S1P4 receptor antagonists. S1P4-expressing cell line, antagonist mode, reporter read-out. shares compounds with S1P4 antagonist. inhibition, % at 4.98 µM. 71% of 520 active. AID 1524; in the data active means inhibition above about 30%
S1P1 antagonist = human S1P1 antagonism as S1P4 antagonist counter-screen. inhibition, % at 4.98 µM. cell-based S1P1 antagonist counterscreen, inhibition. shares compounds with S1P4 antagonist. 37% of 520 active; in the data active means inhibition above about 40%;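 further: receptor stimulated with S1P near its EC80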
Hits are given with their value. A selection: hits, their analogues and other compounds. The true share with any hit is near 1.6%.

COc1cc(/C=N/NC(N)=O)ccc1OCC(=O)Nc1cc(C)c(C)cc1Br was read as p97 ATPase inh inactive, S1P4 antagonist inactive, DTT redox prof inactive, S1P3 antagonist inactive, Arbovirus inh inactive and S1P4 ag inactive.
`COc1ccc(CCNC(=O)c2ccccc2NC(=O)c2ccco2)cc1OC` gave p97 ATPase inh inactive, S1P4 antagonist 30, DTT redox prof inactive, S1P3 antagonist inactive, Arbovirus inh inactive, S1P4 ag inactive, S1P4 antag cf inactive and S1P1 antagonist inactive.
`CCC(=O)Nc1ccc(C(=O)Cn2ncc(Cl)c(Cl)c2=O)cc1` gave p97 ATPase inh inactive, S1P4 antagonist 74.6, S1P3 antagonist inactive, S1P4 ag inactive, S1P4 antag cf 106.0 and S1P1 antagonist 48.1.
Screening CN1C(=O)/C(=C\C(=O)c2cccs2)c2ccccc21 returned p97 ATPase inh inactive, S1P4 antagonist 39.7, DTT redox prof inactive, S1P3 antagonist inactive, Arbovirus inh inactive, S1P4 ag inactive, S1P4 antag cf 97.3 and S1P1 antagonist 45.2.
`CC(C)(C)C(=O)Cn1ncc(Br)c(Br)c1=O` gave p97 ATPase inh inactive, S1P4 antagonist 64, DTT redox prof inactive, S1P3 antagonist inactive, Arbovirus inh inactive, S1P4 ag inactive, S1P4 antag cf 93 and S1P1 antagonist inactive.
O=C(/C=C/c1cc(Br)ccc1O)c1ccco1 was read as p97 ATPase inh inactive, S1P4 antagonist 54.8, S1P3 antagonist inactive, S1P4 ag inactive, S1P4 antag cf 103.0 and S1P1 antagonist 55.5.
For Cc1ccc(/C=C/C(=O)c2nc3ccccc3[nH]2)cc1 the results were p97 ATPase inh inactive, S1P4 antagonist 29, DTT redox prof inactive, Arbovirus inh inactive, S1P4 ag inactive, S1P4 antag cf 81 and S1P1 antagonist inactive.
`CC(C)CC(=O)/C(=C\c1ccc(Cl)cc1Cl)n1cncn1` gave p97 ATPase inh inactive, S1P4 antagonist 53, DTT redox prof inactive, S1P3 antagonist inactive, Arbovirus inh inactive, S1P4 ag inactive, S1P4 antag cf 119 and S1P1 antagonist 96.
O=C(Nc1ccc(Cl)c(Cl)c1)Nc1nccs1 was read as p97 ATPase inh inactive, S1P4 antagonist inactive, S1P3 antagonist inactive and S1P4 ag inactive.
`CCN(CC)c1ccc(NC(=O)c2ccccc2)cc1S(=O)(=O)Nc1ccccc1OC` gave p97 ATPase inh inactive, S1P4 antagonist inactive, DTT redox prof inactive, S1P3 antagonist inactive, Arbovirus inh inactive and S1P4 ag inactive.
`CCc1nnc(N/N=C/c2ccccc2Cl)n1N` gave p97 ATPase inh inactive, S1P4 antagonist 40, DTT redox prof inactive, Arbovirus inh inactive, S1P4 ag inactive, S1P4 antag cf inactive and S1P1 antagonist inactive.
Screening Cc1cc(NC(=O)c2cc(-c3ccccn3)nc3ccccc23)no1 returned p97 ATPase inh inactive, S1P4 antagonist inactive, DTT redox prof inactive, S1P3 antagonist inactive, Arbovirus inh inactive and S1P4 ag inactive.
For COc1ccc2nc(Nc3nc(C)c(C(C)=O)s3)sc2c1 the results were p97 ATPase inh inactive, S1P4 antagonist inactive, DTT redox prof inactive, S1P3 antagonist inactive, Arbovirus inh inactive and S1P4 ag inactive.
`CCCC(=O)N1CCN(c2ccc(NC(=O)c3ccc([N+](=O)[O-])o3)cc2)CC1` gave p97 ATPase inh inactive, S1P4 antagonist 78, DTT redox prof inactive, S1P3 antagonist inactive, Arbovirus inh inactive, S1P4 ag inactive, S1P4 antag cf 101 and S1P1 antagonist 84.
CN1CCN(C(=O)c2cc(C(C)(C)C)cc(C(C)(C)C)c2)CC1 was read as p97 ATPase inh inactive, S1P4 antagonist inactive, DTT redox prof inactive, S1P3 antagonist inactive, Arbovirus inh inactive and S1P4 ag inactive.
Screening CC(C)(C)CC(C)(C)c1ccc(O)c(CN2CCN(CCC#N)CC2)c1 returned p97 ATPase inh inactive, S1P4 antagonist inactive, DTT redox prof inactive, Arbovirus inh inactive and S1P4 ag inactive.
For CCCN(CCC)S(=O)(=O)c1ccc(Cl)c([N+](=O)[O-])c1 the results were p97 ATPase inh inactive, S1P4 antagonist 52, DTT redox prof inactive, S1P3 antagonist inactive, Arbovirus inh inactive, S1P4 ag inactive, S1P4 antag cf 100 and S1P1 antagonist inactive.
`COc1cc2c3nnc(-c4ccc(F)cc4)c-3cn(Cc3ccccc3)c2cc1OC` gave p97 ATPase inh inactive, S1P4 antagonist 40.7, DTT redox prof inactive, Arbovirus inh inactive, S1P4 ag inactive, S1P4 antag cf 85.4 and S1P1 antagonist 119.7.
C#CCOCCOCCOCCNc1nc(N2CCN(C(=O)[C@H]([C@@H](C)CC)n3cc([C@@H](N)Cc4ccc(O)cc4)nn3)CC2)nc(N2CCN(C(=O)[C@H](Cc3cc4ccccc4[nH]3)n3cc([C@@H](N)C(C)CC)nn3)CC2)n1 (stereo partly specified) was read as p97 ATPase inh inactive, S1P4 antagonist inactive, DTT redox prof inactive, S1P3 antagonist inactive, Arbovirus inh inactive and S1P4 ag inactive.
Screening CC(=O)Nc1ccc(OC(=O)c2ccc(Br)c([N+](=O)[O-])c2)cc1 returned p97 ATPase inh inactive, S1P4 antagonist 48, DTT redox prof inactive, S1P3 antagonist inactive, Arbovirus inh inactive, S1P4 ag inactive, S1P4 antag cf 68 and S1P1 antagonist inactive.
COC(=O)c1cc(-c2c[nH]c3ccccc23)n[nH]1 was read as p97 ATPase inh inactive, S1P4 antagonist inactive, DTT redox prof inactive, S1P3 antagonist inactive, Arbovirus inh inactive and S1P4 ag inactive.
`CC(CCc1ccccc1)NC(=O)c1cccnc1` (stereo unspecified) gave p97 ATPase inh inactive, S1P4 antagonist inactive, DTT redox prof inactive, S1P3 antagonist inactive, Arbovirus inh inactive and S1P4 ag inactive.
CCc1nnc(N/N=C/c2ccccc2F)n1N was read as p97 ATPase inh inactive, S1P4 antagonist 93, DTT redox prof inactive, S1P3 antagonist inactive, Arbovirus inh inactive, S1P4 ag inactive, S1P4 antag cf inactive and S1P1 antagonist inactive.
For CCCn1nc(C(=O)OCC(=O)Nc2cccc(OC)c2)c2ccccc2c1=O the results were p97 ATPase inh inactive, S1P4 antagonist inactive, DTT redox prof inactive, S1P3 antagonist inactive, Arbovirus inh inactive and S1P4 ag inactive.
CCOC(=O)C1(CC2CCCCO2)CCN(Cc2nc(C(C)C)cs2)CC1 (stereo unspecified) was read as p97 ATPase inh inactive, S1P4 antagonist inactive, DTT redox prof inactive, S1P3 antagonist inactive, Arbovirus inh inactive and S1P4 ag inactive.
For CCOc1ccc(Oc2c(/C=N/NC(N)=O)c(C)nn2-c2ccccc2)cc1 the results were p97 ATPase inh inactive, S1P4 antagonist inactive, DTT redox prof inactive, S1P3 antagonist inactive, Arbovirus inh inactive and S1P4 ag inactive.
Screening O=C1/C(=C/c2ccc(N3CCOCC3)o2)SC(=Nc2ccccc2)N1CCc1c[nH]c2ccccc12 returned p97 ATPase inh inactive, S1P4 antagonist 46, DTT redox prof inactive, Arbovirus inh inactive, S1P4 ag inactive, S1P4 antag cf 64 and S1P1 antagonist 46.
